# In PubChem BioAssay (NCATS):
# Results filed as inconclusive are left out. Where a call stands in place of a potency, no number is given. A number with no mark means an inactive call. Active and inactive are the calls of the source. Unless noted, calls come from the whole dose curve.
# Key:
# [1] = qHTS for Inhibitors of the Functional Ribonucleoprotein Complex (vRNP) of Lassa (LASV) Arenavirus: LASV Primary Screen - GLuc reporter signal (AID 1347082; calls by dose curve; tested in HEK293 reporter line; note: nearly all actives have a fitted effect of over 60% in size); settings: LASV minigenome vRNP, Gaussia luciferase reporter; series mostly up to 57.5 µM
# [2] = qHTS for Inhibitors of the Functional Ribonucleoprotein Complex (vRNP) of Lassa (LASV) Arenavirus: Viability assay - alamar blue signal for LASV Primary Screen (AID 1347083; calls by dose curve; tested in HEK293 reporter line; note: nearly all actives have a fitted effect of over 80% in size); settings: cell viability, alamar blue fluorescence (LASV minigenome counter-screen); series mostly up to 57.5 µM
# [3] = qHTS for Inhibitors of the Functional Ribonucleoprotein Complex (vRNP) of Lymphocytic Choriomeningitis Arenaviruses (LCMV): Viability assay - alamar blue signal for LCMV Primary Screen (AID 1347085; calls by dose curve; tested in HEK293 reporter line; note: nearly all actives have a fitted effect of over 80% in size); settings: alamar blue viability counter-screen, LCMV vRNP screen cells; series mostly up to 57.5 µM
# [4] = target: Nucleoprotein (Lymphocytic choriomeningitis virus (strain Armstrong)) (UniProt P09992); experiment: qHTS for Inhibitors of the Functional Ribonucleoprotein Complex (vRNP) of Lymphocytic Choriomeningitis Arenaviruses (LCMV): LCMV Primary Screen - GLuc reporter signal (AID 1347086); settings: LCMV minigenome vRNP cell assay, Gaussia luciferase reporter; series mostly up to 57.5 µM; note: nearly all actives have a fitted effect of over 70% in size
# Sequence of Nucleoprotein (Lymphocytic choriomeningitis virus (strain Armstrong)) (P09992 whole entry, looked up): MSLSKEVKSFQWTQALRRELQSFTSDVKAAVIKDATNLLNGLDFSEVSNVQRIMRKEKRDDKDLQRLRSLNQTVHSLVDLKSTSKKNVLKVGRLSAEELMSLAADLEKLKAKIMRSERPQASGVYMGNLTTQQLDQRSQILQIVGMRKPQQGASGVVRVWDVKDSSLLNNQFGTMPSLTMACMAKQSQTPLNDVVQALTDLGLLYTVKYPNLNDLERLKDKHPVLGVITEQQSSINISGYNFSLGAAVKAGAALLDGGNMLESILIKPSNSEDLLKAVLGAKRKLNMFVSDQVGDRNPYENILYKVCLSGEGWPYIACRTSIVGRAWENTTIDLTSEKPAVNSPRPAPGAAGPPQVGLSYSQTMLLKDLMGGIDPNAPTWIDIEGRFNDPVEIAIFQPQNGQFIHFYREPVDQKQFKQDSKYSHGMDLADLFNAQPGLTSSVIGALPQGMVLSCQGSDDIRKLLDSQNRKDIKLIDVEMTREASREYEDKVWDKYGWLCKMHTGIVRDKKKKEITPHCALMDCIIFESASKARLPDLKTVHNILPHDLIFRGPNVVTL
# Potency is the fitted concentration of half-maximal effect.
SMILES,Potency [1],Potency [2],Potency [3],Potency [4],"activity change, negative = inhibition [1]","activity change, negative = reduced viability [2]","activity change, negative = lower viability [3]","activity change, negative = inhibition [4]"
COC(=O)C1=CO[C@@H](OC2OC(CO)C(O)C(O)C2O)[C@@H]2C(CO)=CC[C@H]12 (stereo not given in full),inactive,inactive,inactive,inactive,,,,
Cc1ccc(-c2ccccc2)cc1,inactive,inactive,inactive,inactive,,,,
CCCCOC(=O)C(=O)OCCCC,inactive,inactive,inactive,inactive,,,,
CCN1C[C@]2(COC)CC[C@H](O)[C@@]34C5C[C@@H]6[C@@H](OC)C[C@@](O)(C5[C@H]6O)[C@](O)([C@@H](OC)C23)[C@@H]14 (stereo not given in full),inactive,inactive,inactive,inactive,,,,
COc1ccccc1NC(C)=O,inactive,inactive,inactive,inactive,,,,
C[C@@H](O)CCCCn1c(=O)c2c(ncn2C)n(C)c1=O,inactive,inactive,inactive,inactive,,,,
CC(C)OC(=O)c1ccccc1,inactive,inactive,inactive,inactive,,,,
COc1cc2oc(=O)ccc2c(OC)c1CC(O)C(C)(C)O (stereo not given),inactive,inactive,inactive,inactive,,,,
CC(=O)c1c(O)cc(O)cc1O,inactive,inactive,inactive,inactive,,,,
OCc1ccccc1O[C@@H]1O[C@H](CO)[C@H](O)[C@H](O)[C@H]1O,inactive,inactive,inactive,inactive,,,,
CC/C=C\C[C@H](O)/C=C/C=C\C/C=C\C/C=C\CCCC(=O)O,,,,,-0.193% [at 0.757 µM],19.4% [at 0.757 µM],7.46% [at 0.757 µM],12.1% [at 0.757 µM]
COc1cc2oc(=O)c3c4c(cc5ccc(c1CCN(C)C)c2c53)OCO4,inactive,inactive,inactive,inactive,,,,
COc1cc2c(cc1OC)-c1cc3ccc4c(c3c[n+]1CC2)OCO4,inactive,inactive,inactive,inactive,,,,
O=c1ccc2cc3ccoc3cc2o1,inactive,inactive,inactive,inactive,,,,
COc1c(C)c2c(c(O)c1CC=C(C)CCC(=O)OCCN1CCOCC1)C(=O)OC2,6.11 µM (active),6.85 µM (active),12.2 µM (active),6.11 µM (active),,,,
Cc1nc(C)c(C)nc1C,inactive,inactive,inactive,inactive,,,,
O=C(NCCCCNCCCNC(=O)c1ccccc1)c1ccccc1,inactive,inactive,inactive,inactive,,,,
O=C(O)[C@H]1NC[C@H]2C[C@H]21,inactive,inactive,inactive,inactive,,,,
CC(Cc1c[nH]c2ccccc12)C(=O)O (stereo not given),inactive,inactive,inactive,inactive,,,,
CC(=O)O[C@]1(C(C)=O)CC[C@@H]2[C@@H]3C[C@H](C)C4=CC(=O)CC[C@]4(C)[C@H]3CC[C@@]21C,inactive,inactive,inactive,inactive,,,,

SMILES,Potency [1],Potency [2],Potency [3],Potency [4],"activity change, negative = inhibition [1]","activity change, negative = reduced viability [2]","activity change, negative = lower viability [3]","activity change, negative = inhibition [4]"
C[C@@H](O)CCC[C@H](O)/C=C/[C@@H]1[C@@H](C/C=C\CCCC(=O)O)[C@@H](O)C[C@H]1O,,,,,-12.1% [at 0.757 µM],-24.9% [at 0.757 µM],-64.4% [at 0.757 µM],-26.1% [at 0.757 µM]
C=C[C@]1(C)C=C2C(=O)[C@@]3(O)OC(=O)[C@@]4(CCCC(C)(C)[C@H]34)[C@@]2(O)CC1,inactive,inactive,inactive,inactive,,,,
Cc1cc(=O)c2c(O)c3c(O)cc(O)c4c5c(O)cc(O)c6c(O)c7c(=O)cc(C)c8c1c2c(c34)c(c65)c78,inactive,inactive,inactive,inactive,,,,
CC1=CC[C@@]23C[C@@H]1C(C)(C)[C@@H]2CC[C@H]3C,inactive,inactive,inactive,inactive,,,,
O=C(O)C=Cc1ccc(Cn2ccnc2)cc1,inactive,inactive,inactive,inactive,,,,
C=CCCCCCCCCC=O,inactive,inactive,inactive,inactive,,,,
CCCCCCCCCCOS(=O)(=O)O,inactive,inactive,inactive,inactive,,,,
C=C(CO)CC1CC(O)[C@]2(C)OC3CC4OC5C[C@]6(C)O[C@]7(C)CCC8OC9C[C@]%10(C)OC%11C(C)=CC(=O)OC%11CC%10OC9C[C@@H](C)C8OC7CC6O[C@]5(C)C/C=C\C4OC3CC2O1 (stereo not given in full),inactive,inactive,inactive,inactive,,,,
C=Cc1cc(OC)c2c(c1)c(=O)oc1c2cc(OC)c2c(O)ccc(C3OC(C)C(O)C(C)(O)C3O)c21 (stereo not given),inactive,inactive,inactive,inactive,,,,
O=C(NCO)c1cccnc1,inactive,inactive,inactive,inactive,,,,
COC(=O)C1=CO[C@@H](C)[C@@H]2CN3CC[C@@]4(C(=O)Nc5ccccc54)[C@@H]3C[C@H]12,inactive,inactive,inactive,inactive,,,,
COc1cc(C/C=C\c2ccccc2)c(OC)cc1O,inactive,inactive,inactive,inactive,,,,
CC(C)CNC(=O)/C=C/C=C/c1ccc2c(c1)OCO2,inactive,inactive,inactive,inactive,,,,
CCOc1ccc(O)cc1,inactive,inactive,inactive,inactive,,,,
C=C1C(=O)O[C@H]2C[C@]3(C)C([C@@H](OC(=O)/C(C)=C/C)[C@H]12)[C@](C)(O)CC[C@H]3O (stereo not given in full),inactive,inactive,inactive,inactive,,,,
SC1CCCC1,inactive,inactive,inactive,inactive,,,,
CN(C)c1nc(Cc2ccc(NC(=O)c3ccc4ccccc4c3)cc2)nc(Cl)c1CC(=O)O,inactive,inactive,inactive,inactive,,,,
O=c1cc(-c2ccc(O)cc2)oc2cc(OC3OC(CO)C(O)C(O)C3O)c(C3OC(CO)C(O)C(O)C3O)c(O)c12 (stereo not given),inactive,inactive,inactive,inactive,,,,
CCCCCCCCCCCCCC,inactive,inactive,inactive,inactive,,,,
CN1CC(=O)N2C(Cc3c([nH]c4ccccc34)[C@H]2c2ccc3c(c2)OCO3)C1=O (stereo not given in full),inactive,inactive,inactive,inactive,,,,

SMILES,Potency [1],Potency [2],Potency [3],Potency [4],"activity change, negative = inhibition [1]","activity change, negative = reduced viability [2]","activity change, negative = lower viability [3]","activity change, negative = inhibition [4]"
COc1ccc([C@H]2Cc3cccc(O)c3C(=O)O2)cc1O,inactive,inactive,inactive,inactive,,,,
O=c1c(O[C@@H]2OC([C@H](O)CO)[C@H](O)[C@H]2O)c(-c2ccc(O)c(O)c2)oc2cc(O)cc(O)c12 (stereo not given in full),inactive,inactive,inactive,inactive,,,,
COc1cc2c(cc1OC)[C@H]1C(=O)c3ccc4c(c3O[C@H]1CO2)C[C@@H](C(C)(C)O)O4,inactive,inactive,inactive,inactive,,,,
COc1ccc(C2Sc3ccccc3N(CCN(C)C)C(=O)C2OC(C)=O)cc1 (stereo not given),inactive,inactive,inactive,inactive,,,,
C=C1CCC2C(C)(C)[C@@H](O)CC[C@@]2(C)[C@@H]1COc1ccc2ccc(=O)oc2c1 (stereo not given in full),inactive,inactive,inactive,inactive,,,,
C[C@H]1[C@@H](OC(=O)CCC(=O)O)O[C@@H]2O[C@@]3(C)CC[C@@H]4[C@H](C)CC[C@@H]1[C@@]24OO3,9.68 µM (active),5.44 µM (active),5.44 µM (active),3.06 µM (active),,,,
C[C@H](CCC(=O)NCC(=O)O)[C@H]1CC[C@H]2[C@@H]3[C@H](O)C[C@@H]4C[C@H](O)CC[C@]4(C)[C@H]3C[C@H](O)[C@]12C,inactive,inactive,inactive,inactive,,,,
Cc1c[nH]c(C=C2C(=O)Nc3ccccc32)c1CCC(=O)O,inactive,inactive,inactive,inactive,,,,
CCCCCCCC(=O)C(C)C(=O)N(C)[C@H](Cc1ccc(OC)cc1)C(=O)N(C)[C@H](C(N)=O)C(C)C (stereo not given in full),inactive,inactive,inactive,inactive,,,,
COc1ccc(C(=O)OC2CC[C@@]3(C)C4CCC5[C@]6(O)C[C@H](O)[C@@]7(O)C(CN8CC(C)CCC8[C@@]7(C)O)[C@]6(O)C[C@@]53O[C@]24O)cc1OC (stereo not given in full),inactive,inactive,inactive,inactive,,,,
CC1CCC(=O)O1 (stereo not given),inactive,inactive,inactive,inactive,,,,
O=c1c(-c2ccc(O)cc2)coc2cc(OC3OC(CO)C(O)C(O)C3O)ccc12 (stereo not given),inactive,inactive,inactive,inactive,,,,
COc1ccc(C2CC(=O)c3c(O)cc(O)cc3O2)c(CC=C(C)C)c1OC (stereo not given),inactive,inactive,inactive,inactive,,,,
C[C@@H](C[C@@H](O)[C@H](O)C(C)(C)O)[C@@H]1CC[C@]2(C)C3=CC[C@H]4C(C)(C)C(=O)CC[C@]4(C)[C@H]3CC[C@@]12C,inactive,inactive,inactive,inactive,,,,
CC(=O)C1CCC2(O)C3CCC4=CC(=O)CCC4(C)C3CCC12C (stereo not given),inactive,inactive,inactive,inactive,,,,
CCC/C=C/C/C=C/C=C/C=N/NN=O,inactive,inactive,inactive,inactive,,,,
Nc1nc(=O)n([C@H]2CSC(CO)O2)cc1F (stereo not given in full),inactive,inactive,inactive,inactive,,,,
CC1=C(O)C(=O)CO1,inactive,inactive,inactive,inactive,,,,
CC(=O)OC(C)c1ccccc1 (stereo not given),inactive,inactive,inactive,inactive,,,,
O=C(c1ccc(F)cc1)N1CCC[C@H](c2nc(-c3ccc(F)cc3)no2)C1,inactive,inactive,inactive,inactive,,,,
